High-throughput results: PubChem, The Scripps Research Institute Molecular Screening Center
Shown are actives, neighbours in structure and some others; about 0.83% of the full set was active somewhere.
NCOA3 inh – human NCOA3 inhibition. HEK293 GAL4-SRC3 luciferase reporter, luminescence. inhibition, % at 3.6 µM. AID 588352. hit rate 0.17% among 360,000. Q9Y6Q9;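 active means inhibition above a per-campaign cutoff, the mean of all compounds plus 3 SD, cut at about 60% in these data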;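 further: 0% = DMSO-treated cells and 100% = gossypol-treated cells at 36 µM; higher means less SRC3-driven luciferase light from the GAL4 reporter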
NR2F2 inh – blocks human COUP-TFII nuclear receptor; HEK293T NGFI-A luciferase reporter, luminescence; inhibition, % at 8.6 µM; hit rate 0.7% among 370,000; AID 686940;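 active means inhibition above a per-plate cutoff, mean inhibition of test wells between control levels plus 3 SD, cut at about 38% in these data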;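 further: cells cotransfected with COUP-TFII expression vector driving the NGFI-A reporter; 0% = median of COUP-TF2 test wells and 100% = reporter-only cells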
NCOA1 inh – inhibitors of human steroid receptor coactivator 1 (SRC1) | hit rate 0.12% among 360,000 | HEK293 GAL4-SRC1 luciferase reporter, luminescence | Q15788 | AID 588354 | inhibition, % at 3.6 µM;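 active means inhibition above the campaign mean plus 3 SD, with each screening campaign given its own cutoff, cut at about 60% in these data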;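 further: 0% = DMSO treated cells and 100% = gossypol at 36 µM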
NR5A2 inv ag – inverse agonists of human LRH-1 (NR5A2); hit rate 0.13% among 360,000; AID 602396; inhibition, % at 3.6 µM; HEK293T StAR-luciferase reporter, LRH-1 transfected, 24 h; O00482;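 active means inhibition above the mean inhibition of all tested compounds plus 3 SD, cut at about 73% in these data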;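 further: 0% = DMSO wells and 100% = reporter-only cells lacking LRH-1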
SRC2 inh – human SRC2 (NCOA2) inhibition. Q15596. HEK293 GAL4-SRC2 luciferase reporter, luminescence. inhibition, % at 9 µM. hit rate 0.17% among 370,000;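 active means inhibition above the mean inhibition of all tested compounds plus 3 SD, set per campaign, cut at about 52% in these data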;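 further: 0% = DMSO treated cells and 100% = cells given Gossypol at 36 µM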
Target sequence (Q15596 whole entry, looked up, the tested form may be a part): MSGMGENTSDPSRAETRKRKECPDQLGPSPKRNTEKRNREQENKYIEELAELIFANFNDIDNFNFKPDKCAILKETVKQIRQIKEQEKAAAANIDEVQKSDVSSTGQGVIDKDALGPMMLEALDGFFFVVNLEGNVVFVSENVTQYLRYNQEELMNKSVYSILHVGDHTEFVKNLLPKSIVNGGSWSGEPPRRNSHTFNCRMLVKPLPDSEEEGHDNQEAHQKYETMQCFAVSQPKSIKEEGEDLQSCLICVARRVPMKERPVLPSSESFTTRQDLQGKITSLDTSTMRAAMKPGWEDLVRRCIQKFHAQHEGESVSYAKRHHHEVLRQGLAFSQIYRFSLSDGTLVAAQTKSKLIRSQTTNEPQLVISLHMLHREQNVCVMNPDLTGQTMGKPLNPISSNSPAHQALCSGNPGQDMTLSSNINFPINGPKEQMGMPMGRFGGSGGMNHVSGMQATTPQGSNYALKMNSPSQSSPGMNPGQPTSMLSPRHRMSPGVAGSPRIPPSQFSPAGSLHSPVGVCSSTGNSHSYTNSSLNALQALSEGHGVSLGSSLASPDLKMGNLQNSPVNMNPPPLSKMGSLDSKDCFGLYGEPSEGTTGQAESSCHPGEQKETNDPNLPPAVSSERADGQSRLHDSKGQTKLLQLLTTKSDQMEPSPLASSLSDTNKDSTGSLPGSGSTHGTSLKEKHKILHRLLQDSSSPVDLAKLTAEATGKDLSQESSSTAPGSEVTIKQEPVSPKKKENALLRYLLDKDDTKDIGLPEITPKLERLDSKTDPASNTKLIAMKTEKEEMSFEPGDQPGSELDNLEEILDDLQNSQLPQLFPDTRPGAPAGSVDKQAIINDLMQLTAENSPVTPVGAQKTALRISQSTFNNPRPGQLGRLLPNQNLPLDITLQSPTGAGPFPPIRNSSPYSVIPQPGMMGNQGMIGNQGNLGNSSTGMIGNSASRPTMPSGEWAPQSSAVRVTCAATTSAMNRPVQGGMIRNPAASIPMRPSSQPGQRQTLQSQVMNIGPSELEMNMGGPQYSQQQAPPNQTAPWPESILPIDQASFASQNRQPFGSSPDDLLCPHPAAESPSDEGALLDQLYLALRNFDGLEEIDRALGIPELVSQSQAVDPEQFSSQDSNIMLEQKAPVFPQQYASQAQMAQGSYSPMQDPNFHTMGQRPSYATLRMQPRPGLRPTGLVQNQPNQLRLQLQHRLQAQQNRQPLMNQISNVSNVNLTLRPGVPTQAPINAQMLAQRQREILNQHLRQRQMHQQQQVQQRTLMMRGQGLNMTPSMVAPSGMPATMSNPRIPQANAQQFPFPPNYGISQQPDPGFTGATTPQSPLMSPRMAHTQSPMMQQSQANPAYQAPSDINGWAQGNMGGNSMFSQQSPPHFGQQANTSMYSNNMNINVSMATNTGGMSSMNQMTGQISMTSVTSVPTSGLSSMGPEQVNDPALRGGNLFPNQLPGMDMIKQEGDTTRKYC
Gal4-VP16 ctr – VP16 inhibition counter-screen for COUP-TFII; HEK293 Gal4-VP16 luciferase reporter, luminescence; shares compounds with NR2F2 inh; hit rate 25% among 2,500; inhibition, % at 8.5 µM; in the data active means inhibition above about 13%
COUP-TFII conf – confirmation of human COUP-TFII (NR2F2) inhibitors | hit rate 45% among 2,500 | inhibition, % at 8.5 µM | shares compounds with NR2F2 inh | HEK293 NGFI-A luciferase reporter, luminescence | AID 687008;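 active means mean inhibition over three repeats above a set limit taken from the earlier primary screen, cut at about 38% in these data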;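 further: 100% = cells given the luciferase reporter alone without the COUP-TF2 vector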
Starred values were filed as active, the others as inactive; nt = no result shown.

SMILES	NCOA3 inh	NR2F2 inh	NCOA1 inh	NR5A2 inv ag	SRC2 inh	Gal4-VP16 ctr	COUP-TFII conf
CC1OC(OC2C=C3CCC4C(CCC5(C)C(c6ccc(=O)oc6)CCC45O)C3(C)CC2)C(O)C(OC2OC(CO)C(O)C(O)C2O)C1O (configuration not stated)	88.0*	78.1*	90.9*	96.8*	69.5*	53.7*	79.5*
COc1ccc(-c2ccc3c(c2)CN(C(=O)C(C)(C)C)Cc2cnnn2-3)cc1	10.3	-7.3	8.0	5.5	-12.5	nt	nt
COC1C(O)C(C)OC(OC2CCC3(C)C(CCC4C3C(O)CC3(C)C(C5=CC(=O)OC5)CCC43O)C2)C1O (configuration not stated)	90.1*	76.6*	87.4*	100.8*	57.7*	53.9*	78.9*
C=C(C=O)CC1CC(O)[C@]2(C)OC3CC4OC5C[C@]6(C)O[C@]7(C)CCC8OC9C[C@]%10(C)OC%11C(C)=CC(=O)OC%11CC%10OC9C[C@@H](C)C8OC7CC6O[C@]5(C)C/C=C\C4OC3CC2O1 (some centres not stated)	nt	75.7*	nt	nt	nt	0.8	9.0
C#CC1(OC(=O)c2ccccc2)CC(C)N(C)CC1C (configuration not stated)	4.2	-3.7	-11.3	8.6	-7.7	nt	nt
C[C@H]1C[C@@H](C)C(=O)[C@@H]([C@H](O)CC2CC(=O)NC(=O)C2)C1	93.0*	84.8*	91.5*	103.1*	71.9*	6.3	69.8*
CC1=C(O)C(=O)C=C2C1=CC=C1C2(C)CCC2(C)C3CC(C)(C(=O)O)CCC3(C)CCC12C (configuration not stated)	-8.8	79.4*	1.0	92.9*	-35.1	80.9*	83.4*
C=C(CC1CC(O)[C@]2(C)OC3CC4OC5C[C@]6(C)O[C@]7(C)CCC8OC9C[C@]%10(C)OC%11C(C)=CC(=O)OC%11CC%10OC9C[C@@H](C)C8OC7CC6O[C@]5(C)C/C=C\C4OC3CC2O1)C(=O)O (some centres not stated)	14.4	-10.3	-1.4	10.0	-1.8	nt	nt
CC12CCC3C(CCC4(O)CC(O)CCC34C=O)C1(O)CCC2C1=CC(=O)OC1 (configuration not stated)	65.3*	70.8*	65.0*	96.5*	37.3	24.1*	64.0*
C[C@]12CCC3C(CCC4=CC(O)CC[C@@]43/C=N/O)C1(O)CCC2C1=CC(=O)OC1 (some centres not stated)	71.0*	74.7*	78.3*	98.0*	49.5	37.4*	67.6*
O=C1NC2C(O)C(O)C(O)C(O)C2c2cc3c(c(O)c21)OCO3 (configuration not stated)	92.3*	79.9*	93.1*	98.1*	74.5*	28.7*	80.4*
COc1ccccc1N	nt	1.4	nt	nt	-11.7	nt	nt
CCOC(=O)c1cccc(-[n+]2c(-c3ccccc3)cc(-c3ccccc3)cc2-c2ccccc2)c1	30.0	33.4	8.4	23.3	8.2	nt	nt
O=C(NCCN1CCC2(CC1)C(=O)NCN2c1ccccc1)c1ccc(F)c(F)c1	nt	12.6	nt	nt	-12.4	nt	nt
Oc1ccccc1-[n+]1c(-c2ccccc2)cc(-c2ccccc2)cc1-c1ccccc1	9.0	6.9	7.0	10.7	-12.0	nt	nt
COc1cccc(C(c2nnnn2-c2ccc3c(c2)OCCO3)N2CCC(n3c(=O)[nH]c4ccccc43)CC2)c1OC (configuration not stated)	41.1	40.0*	32.2	9.1	9.0	-2.4	7.5
O=C1NC2C(=CC(O)C(O)C2O)c2cc3c(cc21)OCO3 (configuration not stated)	90.9*	77.7*	93.6*	97.1*	75.3*	10.7	57.7*
CC1OC(OC2C(O)CC(OC3C(O)CC(OC4CCC5(C)C(CCC6C5CCC5(C)C(C7=CC(=O)OC7)C(O)CC65O)C4)OC3C)OC2C)CC(O)C1O (configuration not stated)	49.0	20.8	35.2	34.8	9.1	nt	nt
CCN1CCC(NCC2CCCCC2)CC1	-1.9	-8.3	0.8	-12.0	-25.6	nt	nt
Cc1ccc(-c2cc(-c3ccccc3)cc(-c3ccccc3)[n+]2-c2ccccc2)cc1	83.7*	76.2*	56.4	97.6*	74.6*	30.6*	88.6*
Clc1ccc(OCC#CCN2CCCCCC2)cc1	-17.9	-1.6	-26.1	-15.0	-26.4	nt	nt
CCOC(=O)[C@]12Cc3cc(Cl)ccc3[C@H]1N(C(C)C)C(=O)c1ccccc12	nt	41.3*	nt	33.7	-4.1	21.3*	52.8*
COc1ccc(-n2nnnc2C(c2cccc(OC)c2OC)N2CCC(n3c(=O)[nH]c4ccccc43)CC2)cc1 (configuration not stated)	25.5	33.6	39.4	18.5	21.5	nt	nt
NN=C1C(Cl)=C(Cl)C(Cl)=C1Cl	-3.7	3.5	0.4	-28.4	-2.5	nt	nt
O=C(O)CCn1cc(C=C2C(=O)NC(=O)NC2=O)c(-c2cc3ccccc3oc2=O)n1	10.7	8.0	-0.2	5.1	-4.3	nt	nt
SMILES	NCOA3 inh	NR2F2 inh	NCOA1 inh	NR5A2 inv ag	SRC2 inh	Gal4-VP16 ctr	COUP-TFII conf
CC(c1ccccc1)n1cc(C(=O)NC2CCCC2)nn1 (configuration not stated)	nt	2.0	nt	nt	-17.9	nt	nt
Cc1ccc(-c2cc(-c3ccc(C)cc3)[n+](C)o2)cc1	53.9	68.6*	48.6	65.9	-6.1	6.4	56.4*
CC12CCC(=O)C=C1CC(O)C1C2CCC2(C)C1CCC2(C)O (configuration not stated)	3.7	-9.3	-3.1	5.4	-7.0	nt	nt
CC(=O)c1cn(CCCOc2ccccc2)c2ccccc12	14.7	45.2*	-14.2	7.6	-1.9	-6.8	10.2
COc1ccc(CN2Cc3cc(-c4cccc(F)c4)ccc3-n3nncc3C2)cc1	-13.2	13.8	0.3	17.1	-4.5	nt	nt
CCC1CN2CCc3cc(OC)c(OC)cc3C2CC1CC1NCCc2c1[nH]c1ccc(O)cc21 (configuration not stated)	94.6*	91.5*	95.9*	98.4*	69.2*	24.2*	90.5*
CCC(C)(O)C(=O)OC1C(=O)OC2CC3C(C)=CC(O)C(O)C3(C)C3C4(O)OCC23C1C(C)C4O (configuration not stated)	70.5*	75.1*	53.0	96.6*	29.3	9.6	61.5*
Cc1ccccc1-n1c(/C=C/c2ccccn2)nc2ccccc2c1=O	-5.3	5.6	11.5	46.9	29.6	nt	nt
COC(=O)C1=C(c2ccc(-c3ccccc3)c(F)c2)C[C@@H]2CC[C@H]1N2C(=O)N1CCOCC1	30.0	70.6*	28.8	40.5	25.1	-9.3	36.1
